Here are results for 23 molecules from PubChem BioAssay.

Values without a mark were called inactive. No rule for the calls is given here.

Sequence of Pantothenate synthetase (Mycobacterium tuberculosis (strain ATCC 25618 / H37Rv)) (P9WIL5 whole entry, looked up): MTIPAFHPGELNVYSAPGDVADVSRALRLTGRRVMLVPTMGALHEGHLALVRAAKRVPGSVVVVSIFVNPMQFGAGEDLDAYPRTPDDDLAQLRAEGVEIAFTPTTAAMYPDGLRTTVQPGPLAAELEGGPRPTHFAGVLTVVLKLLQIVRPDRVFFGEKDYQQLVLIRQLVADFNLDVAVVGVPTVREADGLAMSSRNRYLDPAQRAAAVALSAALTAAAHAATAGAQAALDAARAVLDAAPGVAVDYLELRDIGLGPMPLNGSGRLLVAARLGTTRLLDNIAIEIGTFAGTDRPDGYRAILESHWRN

The experiment addresses Pantothenate synthetase (Mycobacterium tuberculosis (strain ATCC 25618 / H37Rv)) (UniProt P9WIL5). Kind of experiment: Recombinant Mtb pantothenate synthetase (PanC) inhibitors, coupled enzyme, confirmatory (AID 375).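 Also: 0% = full reaction with vehicle and 100% = no enzyme background.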 The conditions noted are these: coupled enzyme assay; at 10 µM, active compounds read high.
As to `COc1ccccc1-n1c(=O)[nH]c2c(C(N)=O)nc(-c3cccnc3)nc21`, the inhibition was 0%.

For the molecule `Cc1nnc(SCC(=O)Nc2sc3c(c2C#N)CCCC3)[nH]c1=O`, the inhibition is 0%.

Consider `COc1cccc(-c2nc(CSCC(=O)N3CCc4ccccc43)c(C)o2)c1`, for which the inhibition is 0%.

On to `Cn1c(SCC(=O)Nc2ccc3c(c2)oc2ccccc23)nnc1-c1ccccc1`, for which the inhibition is 5%.

In the case of `CCOc1ccccc1NC(=O)C1CCCN(C(=O)NCc2ccccc2)C1` (stereo not drawn), the inhibition was 8%.

Regarding `Fc1c(F)c(F)c(CSc2nc3ccccc3[nH]2)c(F)c1F`, the inhibition was 3%.

With `Fc1cccc(Nc2ncnc3c2cnn3-c2ccccc2)c1`, the inhibition was 2%.

For the molecule `O=C(COC(=O)CSc1nnc(-c2ccc(Cl)cc2)o1)NCc1ccc2c(c1)OCO2`, the inhibition was 12%.

Consider `Cn1nc(C(C)(C)C)cc1C(=O)NCc1ccc(N2CCCC2=O)cc1`, for which the inhibition was 0%.

For `Cc1ncc(CSc2nc3ccccc3[nH]2)c(N)n1`, the inhibition is 5%.

`COc1cccc(N2CCN(Cc3nc(N)nc(Nc4ccccc4)n3)CC2)c1`: the inhibition is 0%.

With `COC(=O)COc1cccc(NC(=O)COc2ccccc2)c1`, the inhibition is 2%.

For the molecule `CC1Oc2ccccc2N(CC(=O)N(Cc2ccccc2)Cc2ccccn2)C1=O` (stereo not drawn), the inhibition is 4%.

As to `O=C(O)c1cc(/C=N\O)ccc1OCc1ccccc1`, the inhibition is 3%.

In the case of `COc1ccc(CCNc2nc(N3CCOCC3)nc(N3CCOCC3)n2)cc1OC`, the inhibition is 0%.

In the case of `COCCCN1C(=O)C(O)=C(C(C)=O)C1c1ccccn1` (stereo not drawn), the inhibition was 3%.

In the case of `Cn1c(-c2ccccc2)cc(=O)c2ccccc21`, the inhibition was 0%.

`C=CCn1c(C)cc(C(=O)CSc2nc3ccccc3c(=O)[nH]2)c1C`: the inhibition is 0%.

For `c1ccc(Cn2nnnc2CN2CCN(c3ncccn3)CC2)cc1`, the inhibition was 1%.

Regarding `CCOC(=O)c1ccc(NS(=O)C23CC4CC(CC(C4)C2)C3)cc1` (stereo not drawn), the inhibition was 8%.

Take `O=C(NCC1CCCO1)C1CCN(S(=O)(=O)c2cccc3cccnc23)CC1` (stereo not drawn): the inhibition is 0%.

On to `O=C(COc1ccc(=O)n(-c2ccccc2)n1)Nc1ccccc1`, for which the inhibition is 0%.

On to `CCOc1ccc(C2C(C#N)=C(N)Oc3cc(C)n(CCN(C)C)c(=O)c32)cc1OCC` (stereo not drawn), for which the inhibition is 0%.

A word on the inhibition: it is the change of the read-out against control, counted positive when it falls.
